PubChem BioAssay AID1159580 (chemical genetic matrix, 2015)
Values joined by “and” are separate entries in the source; they are usually repeats but may differ in a detail not shown here. Equal values may be shown once. The campaign covered roughly 5,500 compounds. About 2,000 (36%) were called active. Inconclusive results (about 18%) are left out. Cut-off read from the data, not from the text of the source: active = normalized growth mostly below about 0.91 (no sharp cut-off); inconclusive = no clear call, values can overlap the other calls; inactive = mostly above about 0.92. This is one part of the list.

Experiment: chemical genetic growth profiling, strain panel (AID 1159580);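 note: tested at 20 µM; growth read once vehicle control cultures reached saturation at 30 °C; 1 = growth at the plate median or of vehicle wells; lower values mean less growth of the strain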
Details: S. cerevisiae deletion strains, growth OD

Measured: normalized growth

CCC(=O)O[C@]1(C(=O)CCl)[C@@H](C)CC2C3CCC4=CC(=O)C=C[C@]4(C)[C@@]3(F)[C@@H](O)C[C@@]21C (stereo not given in full)
inactive: locus YAL013W, strain DEP1, stronger effect = lower value 0.976 | locus YAL021C, strain ccr4, stronger effect = lower value 1.02 | locus YAL026C, strain drs2, stronger effect = lower value 1.02 | locus YAL030W, strain snc1, stronger effect = lower value 1.02 | locus YBL061C, strain skt5, stronger effect = lower value 1.03 | locus YBR009C, strain hhf1, stronger effect = lower value 1.01 | locus YBR021W, strain FUR4, stronger effect = lower value 0.968 | locus YBR023C, strain chs3, stronger effect = lower value 1.02 | locus YBR171W, strain sec66, stronger effect = lower value 1.03 | locus YBR229C, strain ROT2, stronger effect = lower value 0.986 | locus YBR231C, strain swc5, stronger effect = lower value 1.02 | locus YBR279W, strain paf1, stronger effect = lower value 1 | locus YCL011C, strain gbp2, stronger effect = lower value 1.02 | locus YCL016C, strain dcc1, stronger effect = lower value 1.02 | locus YCL029C, strain bik1, stronger effect = lower value 0.96 | locus YCL061C, strain MRC1, stronger effect = lower value 1.03 | locus YCL069W, strain vba3, stronger effect = lower value 1.02 | locus YCR088W, strain abp1, stronger effect = lower value 1.02 | locus YDL005C, strain med2, stronger effect = lower value 1.03 | locus YDL035C, strain GPR1, stronger effect = lower value 0.958 | locus YDL040C, strain nat1, stronger effect = lower value 1.03 | locus YDL074C, strain BRE1, stronger effect = lower value 0.975 | locus YDL101C, strain DUN1, stronger effect = lower value 0.989 | locus YDL134C, strain PPH21, stronger effect = lower value 0.981 | locus YDL185W, strain tfp1, stronger effect = lower value 0.949 | locus YDL192W, strain arf1, stronger effect = lower value 0.982 | locus YDR001C, strain nth1, stronger effect = lower value 1.02 | locus YDR069C, strain doa4, stronger effect = lower value 1.03 | locus YDR101C, strain arx1, stronger effect = lower value 1.01 | locus YDR137W, strain rgp1, stronger effect = lower value 0.99 | locus YDR150W, strain NUM1, stronger effect = lower value 0.975 | locus YDR159W, strain sac3, stronger effect = lower value 1.02 | locus YDR162C, strain NBP2, stronger effect = lower value 0.953 | locus YDR195W, strain ref2 1.02 | locus YDR297W, strain sur2, stronger effect = lower value 1.01 | locus YDR318W, strain mcm21, stronger effect = lower value 0.988 | locus YDR334W, strain swr1, stronger effect = lower value 1.01 | locus YDR335W, strain msn5, stronger effect = lower value 1.02 | locus YDR388W, stronger effect = lower value 0.987 | locus YDR392W, strain spt3, stronger effect = lower value 1.03 | locus YDR502C, strain sam2, stronger effect = lower value 0.963 | locus YEL003W, strain gim4, stronger effect = lower value 1.01 | locus YEL037C, strain rad23, stronger effect = lower value 1.02 | locus YEL061C, strain CIN8 (second series), stronger effect = lower value 1.02 | locus YEL061C, strain CIN8, stronger effect = lower value 0.985 | locus YER015W, strain faa2, stronger effect = lower value 1.01 | locus YER016W, strain bim1, stronger effect = lower value 1.01 | locus YER110C, stronger effect = lower value 0.971 | locus YER111C, strain swi4, stronger effect = lower value 1.02 | locus YER155C, strain BEM2 (second series), stronger effect = lower value 1.07 | locus YER155C, strain BEM2, stronger effect = lower value 0.987 | locus YER167W, strain BCK2, stronger effect = lower value 0.986 | locus YFR010W, strain ubp6, stronger effect = lower value 1.02 | locus YGL078C, strain dbp3, stronger effect = lower value 0.978 | locus YGL086W, strain mad1, stronger effect = lower value 0.973 | locus YGL167C, strain pmr1, stronger effect = lower value 1.03 | locus YGL173C, strain kem1, stronger effect = lower value 1.05 | locus YGL227W, strain vid30, stronger effect = lower value 1.04 | locus YGL240W, strain doc1, stronger effect = lower value 1.02 | locus YGL248W, strain PDE1, stronger effect = lower value 1.02 | locus YGL253W, strain hxk2, stronger effect = lower value 1 | locus YGR078C, strain PAC10, stronger effect = lower value 0.999 | locus YGR135W, strain pre9, stronger effect = lower value 0.974 | locus YGR229C, strain SMI1, stronger effect = lower value 0.971 | locus YGR252W, strain gcn5, stronger effect = lower value 1.04 | locus YHR013C, strain ard1, stronger effect = lower value 1.03 | locus YHR027C, strain rpn1, stronger effect = lower value 1.01 | locus YHR030C, strain SLT2, stronger effect = lower value 0.974 and 0.963 | locus YHR079C, strain IRE1 (second series), stronger effect = lower value 0.98 | locus YHR079C, strain IRE1, stronger effect = lower value 0.957 | locus YHR094C, strain hxt1, stronger effect = lower value 0.972 | locus YHR129C, strain ARP1, stronger effect = lower value 0.993 | locus YHR142W, strain chs7, stronger effect = lower value 1.01 | locus YHR200W, strain rpn10, stronger effect = lower value 0.977 | locus YIL066C, strain RNR3, stronger effect = lower value 0.985 | locus YIL073C, strain SPO22, stronger effect = lower value 0.876 | locus YIL125W, strain kgd1, stronger effect = lower value 0.985 | locus YIR030C, strain dcg1, stronger effect = lower value 0.985 | locus YJL092W, strain hpr5, stronger effect = lower value 1.02 | locus YJL095W, strain BCK1 (second series), stronger effect = lower value 1.03 | locus YJL095W, strain BCK1, stronger effect = lower value 1.05 and 0.971 | locus YJL115W, strain asf1, stronger effect = lower value 1.04 | locus YJL129C, strain trk1, stronger effect = lower value 1.01 | locus YJL134W, strain LCB3, stronger effect = lower value 0.981 | locus YJL154C, strain vps35, stronger effect = lower value 1.01 | locus YJL164C, strain tpk1, stronger effect = lower value 1.03 | locus YJL166W, strain qcr8, stronger effect = lower value 1.03 | locus YJL168C, strain set2, stronger effect = lower value 1 | locus YJL187C, strain SWE1 (second series), stronger effect = lower value 1 | locus YJL187C, strain SWE1, stronger effect = lower value 1.02
